Experimental findings from PubChem BioAssay AID686979 (National Center for Advancing Translational Sciences (NCATS), 2013) are described below.

The campaign covered roughly 420,000 compounds. About 50,000 (12%) were called active. Inconclusive results (about 26%) are left out. What follows is part of a selection rich in actives, with near analogues and random picks from the rest. A number with no mark means an inactive call. Calls come from the whole dose curve; as a rule, active = well fitted inhibition curve with a large enough effect; inconclusive = small, poorly fitted or top-dose-only effect; inactive = flat fitted curve, though single readings scatter. Where a SMILES comes first, the peptide text is derived from it. Bridges are numbered along the chain shown (N, C = ends). [ ]: non-standard residue; d: D form. The star is where a group is joined. X4 = CC[C@H](C)CCCCC(=O)*; Dab = NCC[C@H](N)C(=O)O
% is set by controls: 0 for no effect and ±100 for the full control effect; potency is the fitted concentration of half-maximal effect.

This assay in a line: qHTS for Inhibitors of human tyrosyl-DNA phosphodiesterase 1 (TDP1): qHTS in cells in presence of CPT. Note: nearly all actives have a fitted effect of over 55% in size. As to conditions: chicken DT40 Tdp1-/-;hTDP1 cells + 20 nM CPT, ATP luminescence, 48 h; series mostly up to 46.2 µM; activity change, negative = growth inhibition: at the top concentration. The essentials: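 Chicken DT40 Tdp1-/- cells complemented with human TDP1, 400 cells/well, exposed to compounds plus 20 nM camptothecin for at least 48 h at 37 C; viability read as ATP content by CellTiter-Glo luminescence.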
Regarding `CC(C)NC(=O)N1CCC2(CC1)CCN(C(=O)c1cccn1C)CC2`, the “activity change, negative = growth inhibition” value is 3.36%.

As for `Cc1ccc2nc(-c3ccc(Br)cc3)cn2c1`, the “activity change, negative = growth inhibition” value was 1.32%. The same measure, in the same setting: the same measure for `CN(Cc1c(F)cccc1Cl)S(=O)(=O)c1cccs1`: -3.52%; for `O=C(Nc1ccccc1)/C(=C\c1ccco1)NC(=O)c1ccco1`: -12.4%. As for `O=C(NC1Cc2ccccc2C1)c1cc(COc2cccc(C(F)(F)F)c2)on1`, the “activity change, negative = growth inhibition” value is -25.4%.

As to `O=C(Nc1ccnn1C1CCN(Cc2cccc(OCCO)c2)CC1)C1CCCC1`, the “activity change, negative = growth inhibition” value was 3.27%.

As for `CCc1ccc(S(=O)(=O)c2nnn3c2nc(NCc2ccccc2OC)c2cc(Cl)ccc23)cc1`, the “activity change, negative = growth inhibition” value was -16.5%. For `CC(C)=C1SC(N2CCN(c3cccc(C)c3)CC2)=NC1=O`, the Potency was 20.6 µM (active). For the molecule `CC[C@H](C)CCCCC(=O)N[C@@H](CCN)C(=O)N[C@H](C(=O)N[C@@H](CCN)C(=O)N[C@H]1CCNC(=O)[C@@H]([C@H](C)O)NC(=O)[C@H](CCN)NC(=O)[C@H](CCN)NC(=O)[C@H](CC(C)C)NC(=O)[C@@H](CC(C)C)NC(=O)[C@H](CCN)NC1=O)[C@@H](C)O` (X4-[Dab]T[Dab][Dab][Dab][dL]L[Dab][Dab][dT]; lactam 4-C), the “activity change, negative = growth inhibition” value is -18.2% [at 21.1 µM]. For the molecule `Cc1ccc(NC(=O)/C(=C\c2ccccc2)NC(=O)c2ccco2)cc1`, the “activity change, negative = growth inhibition” value is 19.2%. As to `COc1ccccc1-c1nc(N2CCN(C)CC2)c2ccccc2n1`, the “activity change, negative = growth inhibition” value is 7.98%. The same measure, in the same setting: the same measure for `COCCNC(=O)c1ccc(-n2c(SCc3cccnc3)nc3ccccc3c2=O)cc1`: 2.47%. As for `Cn1ccc(=Nc2ccc(NC(=O)c3ccc(N=c4ccn(C)c5ccc([N+](=O)[O-])cc45)cc3)cc2)cc1`, the Potency is 3.66 µM (active).

For the molecule `CC(OC(=O)c1ccccc1N1C(=O)C2C3CCC(C3)C2C1=O)C(=O)c1ccccc1` (centres undefined), the “activity change, negative = growth inhibition” value was -11.2%. The same measure, in the same setting: the figure for `Cc1c(C(=O)N(C)CCc2cnn(C)c2)oc2c(F)cccc12` is -4.88%; for `CCOC(=O)[C@]12CCCC=C1N(CCC1=CCCCC1)C(=O)[C@H](CC(=O)N1CCOCC1)C2` it is -80.8%; for `C/C(=N\Nc1ccccc1)c1cccs1` it is -0.909%. Same read-out and setting: the same measure for `CC1CCCCC1NC(=O)Cn1c(=O)cnc2ccccc21` (centres undefined): 0.78%. On the same count and under the same terms, the same measure for `Cc1cc(C)c2c(Cn3ccnc3)cc(=O)oc2c1`: 13.7%; for `Cc1ccccc1OCC(=O)N(Cc1cccc(F)c1)C1CCS(=O)(=O)C1` (centres undefined): -7.07%. Consider `O=C(C(=O)N1CCc2ccccc2C1)c1c[nH]c2ccccc12`, for which the “activity change, negative = growth inhibition” value was -0.41%. Same read-out and setting: the same measure for `CC(=O)N1C[C@@H](CO)[C@@H](N(C)C(=O)c2ccco2)C[C@H]1c1ccccc1`: 3.01%; for `COc1cc(NC(=O)c2ccc(-c3csc(C)n3)cc2)c(OC)cc1Cl`: 5.83%. In the case of `CC1C(C)N(C(=O)CCl)c2ccccc2N1C(=O)CCl` (centres undefined), the Potency was 0.58 µM (active).

With `Cc1cc(NC(=O)CC(C)C)cc(-c2nc3ncccc3o2)c1O`, the “activity change, negative = growth inhibition” value was -22.1%. On to `COc1ccc(NC(=O)CSc2nnc(-c3ccccc3F)n2C2CC2)cc1S(N)(=O)=O`, for which the “activity change, negative = growth inhibition” value was 2.75%. Consider `COc1cc(C)ccc1OCC(=O)OCC(=O)c1ccc[nH]1`, for which the “activity change, negative = growth inhibition” value is 11.1%. With `Cc1cc([N+](=O)[O-])nn1Cc1ccc(F)cc1`, the “activity change, negative = growth inhibition” value was 0.664%. The same measure, in the same setting: the same measure for `COc1ccc2c(c1)O/C(=C\c1ccccc1O)C2=O`: 0.283%; for `COc1ccc(CNC(=O)c2cc3c(=O)[nH]c4ccccc4c3s2)cc1`: -18.7%; for `O=C(c1ccco1)N1CCN(C(=O)c2cc(-c3ccccc3F)no2)CC1`: -22.9%. Still for that read-out and setting: the same measure for `Cc1c(Cl)cccc1NC(=O)NCCCN1CCCC1=O`: -4.46%. On to `COc1cncc(-c2cnc3sc(NCCc4ccccn4)nn23)c1`, for which the Potency is 13 µM (active). As for `O=C(CCSCc1ccccc1F)N1CCN(c2ccc(Cl)cc2)CC1`, the Potency was 23.1 µM (active).

On to `COc1ccc(NC(=O)CCn2ccnc2)c(OC)c1`, for which the “activity change, negative = growth inhibition” value is -1.43%. For the molecule `COc1ccc(-c2nnc(SC(C)C#N)o2)cc1` (centres undefined), the “activity change, negative = growth inhibition” value was -9.97%. `CCCNC(=S)NC1CC2CCCC(C1)N2CC(C)C` (centres undefined): the “activity change, negative = growth inhibition” value was -8.26%. In the case of `Cc1ccc(S(=O)(=O)N(C)C)cc1NC(=O)c1n[nH]c(=O)c2ccccc12`, the Potency was 18.4 µM (active). On to `COc1cc(NS(=O)(=O)c2ccc(NC(=S)NC(=O)c3ccc(Br)cc3)cc2)ncn1`, for which the “activity change, negative = growth inhibition” value was -7.13%.

Take `O=C(COC(=O)c1ccccc1SCC(=O)N1CCCC1)Nc1ccccc1OC(F)F`: the “activity change, negative = growth inhibition” value is -0.557%.

With `O=C(c1cc2ccccc2o1)N1CCN(c2cccc(C(F)(F)F)c2)CC1`, the “activity change, negative = growth inhibition” value was 1.06%. Same read-out and setting: the same measure for `O=C(Cn1ccc2cc(S(=O)(=O)N3CCCC3)ccc21)NCc1ccccc1`: -16.2%. On to `Cc1cccc(-n2ccnc2SCC(=O)Nc2cccc3ccccc23)c1C`, for which the Potency was 23.1 µM (active). Still for that read-out and setting: the same measure for `Cc1csc2nc(COC(=O)c3ccc(NC(=O)COc4ccccc4F)cc3)cc(=O)n12`: 18.4 µM (active). Consider `CCOc1cc(/C=C(\C#N)c2nc(-c3cccs3)c(NC(C)=O)s2)ccc1O`, for which the Potency is 2.31 µM (active). In the case of `COc1ccc(C(=O)NCC(=O)N/N=C/c2ccc([N+](=O)[O-])s2)cc1OC`, the Potency was 20.6 µM (active). `COC(=O)c1c(NC(=O)C(=O)N2CCCCC2)sc2c1CC(C)(C)OC2`: the “activity change, negative = growth inhibition” value is -21.8%.

As to `Nc1ncnc2c1cnn2C1CC(O)C(CO)O1` (centres undefined), the “activity change, negative = growth inhibition” value was 14.9%. `O=C(COC(=O)/C=C/c1cn(-c2ccccc2)nc1-c1cccnc1)Nc1ccc(Cl)cc1Cl`: the Potency is 9.2 µM (active).
